Measured values as given in the supplement of paper PMC8728848.
The sample as a whole holds a higher share of the strongest signals than the screen did.

Experiments:
Assay in all cases: glycan array binding signal (z-score within array); higher = stronger binding
Details in all cases: glycan notation: IUPAC condensed, linker removed
[1] = molecular target: Fuc(a1-2)Gal(b1-4)GlcNAc(b1-3)Gal(b1-4)GlcNAc
Summary of the method: (§1)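 Glycan array data were curated from 3228 arrays in the Consortium for Functional Glycomics database and kept only where the protein sequence was available. Glycan names were converted to IUPAC-condensed notation, and columns mapping to the same glycan were averaged. The binding signal is a within-array Z-score, averaged across arrays of the same protein sequence at different concentrations or buffers and across linkers. Negative Z-scores can be read as non-binding.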

[2] = molecular target: Fuc(a1-3)[Gal3S(b1-4)]GlcNAc6S
Summary of the method: as §1

[3] = molecular target: Fuc(a1-3)[Neu5Ac(a2-3)]Gal(b1-4)GlcNAc(b1-3)GalNAc
Summary of the method: as §1

[4] = molecular target: Gal(b1-3)GalNAc(b1-4)[Neu5Ac(a2-3)]Gal(b1-4)Glc
Summary of the method: as §1

[5] = molecular target: Gal(b1-3)[Fuc(a1-4)]GlcNAc(b1-3)Gal(b1-4)[Fuc(a1-3)]GlcNAc
Summary of the method: as §1

[6] = molecular target: Gal(b1-4)Glc6S
Summary of the method: as §1

[7] = molecular target: Gal(b1-4)GlcNAc(b1-2)Man(a1-6)Man(b1-4)GlcNAc(b1-4)GlcNAc
Summary of the method: as §1

[8] = molecular target: Gal(b1-4)GlcNAc(b1-2)Man(a1-6)[Man(a1-3)]Man(b1-4)GlcNAc(b1-4)GlcNAc
Summary of the method: as §1

[9] = molecular target: Gal(b1-4)GlcNAc(b1-6)[Gal(b1-3)]GalNAc
Summary of the method: as §1

[10] = molecular target: Gal3S(b1-3)[Fuc(a1-4)]GlcNAc
Summary of the method: as §1

[11] = molecular target: GalNAc(b1-3)Gal
Summary of the method: as §1

[12] = molecular target: GalNAc(b1-3)Gal(a1-4)Gal(b1-4)GlcNAc
Summary of the method: as §1

[13] = molecular target: GlcNAc(a1-4)Gal(b1-4)GlcNAc(b1-3)Gal(b1-4)[Fuc(a1-3)]GlcNAc(b1-3)Gal(b1-4)[Fuc(a1-3)]GlcNAc
Summary of the method: as §1

[14] = molecular target: GlcNAc(b1-2)Man(a1-3)[GlcNAc(b1-2)Man(a1-6)]Man(b1-4)GlcNAc(b1-4)GlcNAc
Summary of the method: as §1

[15] = molecular target: GlcNAc(b1-3)Gal(b1-4)Glc
Summary of the method: as §1

[16] = molecular target: Kdn(a2-3)Gal(b1-4)GlcNAc
Summary of the method: as §1

[17] = molecular target: Man(a1-2)Man(a1-2)Man(a1-3)Man
Summary of the method: as §1

[18] = molecular target: Man(a1-3)[Man(a1-6)]Man
Summary of the method: as §1

[19] = molecular target: Neu5Ac(a2-3)Gal(b1-3)GalNAc(b1-3)Gal(a1-4)Gal(b1-4)Glc
Summary of the method: as §1

[20] = molecular target: Neu5Ac(a2-3)Gal(b1-3)[Neu5Ac(a2-3)Gal(b1-4)]GlcNAc
Summary of the method: as §1

[21] = molecular target: Neu5Ac(a2-6)Gal(b1-4)Glc
Summary of the method: as §1

[22] = molecular target: Neu5Ac(a2-8)Neu5Ac(a2-3)[GalNAc(b1-4)]Gal(b1-4)Glc
Summary of the method: as §1

[23] = molecular target: Neu5Ac9Ac(a2-3)Gal(b1-3)GlcNAc
Summary of the method: as §1

[24] = molecular target: Neu5Ac9Ac(a2-6)Gal(b1-4)GlcNAc
Summary of the method: as §1

[25] = molecular target: Neu5Gc(a2-3)Gal(b1-4)[Fuc(a1-3)]GlcNAc
Summary of the method: as §1

B1: Flo11 (Saccharomyces cerevisiae), Q1H8S8 (protein)
chain: MGSSHHHHHHSSGLVPRGSHMFPTALVPRGSSEGTSCNSIVNGCPNLDFNWHMDQQNIMQYTLDVTSVSWVQDNTYQITIHVKGKENIDLKYLWSLKIIGVTGPKGTVQLYGYNENTYLIDNPTDFTATFEVYATQDVNSCQVWMPNFQIQFEYLQGSAAQYASSWQWGTTSFDLSTGCNNYDNQGHSQTDFPGFYWNIDCDNNCGGTKSS
glycan array binding signal (z-score) [1]: -0.01 | glycan array binding signal (z-score) [2]: 1.26 | glycan array binding signal (z-score) [3]: 3.1 | glycan array binding signal (z-score) [4]: 2.88 | glycan array binding signal (z-score) [5]: -0.502 | glycan array binding signal (z-score) [6]: -0.505 | glycan array binding signal (z-score) [7]: -0.507 | glycan array binding signal (z-score) [8]: -0.506 | glycan array binding signal (z-score) [9]: -0.482 | glycan array binding signal (z-score) [10]: -0.502 | glycan array binding signal (z-score) [11]: 3.63 | glycan array binding signal (z-score) [12]: 4.27 | glycan array binding signal (z-score) [13]: 0.071 | glycan array binding signal (z-score) [14]: -0.505 | glycan array binding signal (z-score) [15]: 1.26 | glycan array binding signal (z-score) [16]: -0.496 | glycan array binding signal (z-score) [17]: -0.505 | glycan array binding signal (z-score) [18]: -0.502 | glycan array binding signal (z-score) [19]: 3.08 | glycan array binding signal (z-score) [20]: -0.511 | glycan array binding signal (z-score) [21]: -0.507 | glycan array binding signal (z-score) [22]: 3.67 | glycan array binding signal (z-score) [23]: -0.505 | glycan array binding signal (z-score) [24]: -0.494 | glycan array binding signal (z-score) [25]: 3.45
